The list shows a part of the results. Records with an inconclusive call do not appear. The source made the active and inactive calls. Calls come from the whole dose curve.

Sequence of Peroxisome proliferator-activated receptor gamma (Homo sapiens) (P37231 whole entry, looked up, the tested form may be a part): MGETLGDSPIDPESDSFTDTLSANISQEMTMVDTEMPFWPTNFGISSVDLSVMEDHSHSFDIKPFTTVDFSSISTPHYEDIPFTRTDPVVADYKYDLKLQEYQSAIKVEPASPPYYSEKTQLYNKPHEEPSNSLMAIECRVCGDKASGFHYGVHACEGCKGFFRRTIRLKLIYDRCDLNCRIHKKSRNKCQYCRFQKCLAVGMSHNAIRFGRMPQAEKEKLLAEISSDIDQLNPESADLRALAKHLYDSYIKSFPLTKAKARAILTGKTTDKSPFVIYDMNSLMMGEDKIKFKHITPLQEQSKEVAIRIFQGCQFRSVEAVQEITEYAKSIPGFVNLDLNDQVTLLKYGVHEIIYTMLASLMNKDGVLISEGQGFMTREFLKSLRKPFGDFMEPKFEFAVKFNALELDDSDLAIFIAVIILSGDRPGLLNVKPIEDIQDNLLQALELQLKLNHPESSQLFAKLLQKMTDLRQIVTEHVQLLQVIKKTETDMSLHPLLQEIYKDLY

The target of this assay is Peroxisome proliferator-activated receptor gamma (Homo sapiens) (UniProt P37231). Description: PPAR gamma Selectivity Assay For Inhibitors of the Interaction of Thyroid Hormone Receptor and Steroid Receptor Coregulator 2. As to conditions: PPARg LBD / Texas Red DRIP-2 peptide, fluorescence polarization, 3 h. The source says:
NIH Molecular Libraries Probe Production Network [MLPCN] NIH Chemical Genomics Center [NCGC] MLPCN Grant: DK058080 Assay Provider: R. Kip Guy, St. Jude Children's Research Hospital NCGC Assay Overview: Thyroid receptor (TR) regulates many homeostatic processes including basal metabolism, cardiovascular function, body weight, and lipid trafficking. TR modulators are potential therapeutics for obesity and hyperlipidemias but current thyroid analogs have undesirable side effects, particularly cardiac stimulation. This secondary assay characterized compounds identified in the qHTS for Inhibitors of the Interaction of Thyroid Hormone Receptor and Steroid Receptor Coregulator 2 (PubChem AID 1485) for selectivity against PPAR gamma. […] Small molecule inhibitors that block the interaction of PPAR and DRIP-2 are detected by a decrease in fluorescence polarization. […]
NCGC Assay Protocol Summary: Twenty uL/well 2 uM PPAR gamma and 10 nM Tx-DRIP-2 peptide in protein buffer (20 mM TRIS, pH 7.5, 100 mM NaCl, 0.01% NP-40, 20 uM roziglitazone, and 4% DMSO) was dispensed into black solid 384-well plates (Costar 3710) using a Biomek FX (Beckman Coulter) liquid handling system. […] The plates were read by an Envision (Perkin Elmer) to detect Texas Red polarization of Tx-DRIP-2 (555 nm excitation and 632 nm emission).
(In general: Fluorescence polarisation rises when a labelled molecule tumbles more slowly, as on binding a larger partner.)
For the compound `O=C(COC(=O)c1cccc([N+](=O)[O-])c1)NC1C2CC3CC(C2)CC1C3` (stereo unspecified), the compound was called inactive.

For the origin of these results see PubChem BioAssay AID2449 (National Center for Advancing Translational Sciences (NCATS), 2010).
